Screens (PubChem)
Most compounds without a hit are left out; they make up all but 2.6% or so of the library.
Cruzain inh Det: inhibitors of Trypanosoma cruzi cruzain with detergent. Potency, µM, for inactives: max response, negative = inhibition, actives largely listed as inhibitors. hit rate 0.43% among 200,000. purified cruzain, Z-FR-AMC fluorescence, 0.01% Triton. P25779;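 also: plate controls were neutral wells for no effect and buffer without enzyme for full effect; nearly all actives have a fitted effect of over 40% in size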
Target sequence (P25779 123-467 limits assumed): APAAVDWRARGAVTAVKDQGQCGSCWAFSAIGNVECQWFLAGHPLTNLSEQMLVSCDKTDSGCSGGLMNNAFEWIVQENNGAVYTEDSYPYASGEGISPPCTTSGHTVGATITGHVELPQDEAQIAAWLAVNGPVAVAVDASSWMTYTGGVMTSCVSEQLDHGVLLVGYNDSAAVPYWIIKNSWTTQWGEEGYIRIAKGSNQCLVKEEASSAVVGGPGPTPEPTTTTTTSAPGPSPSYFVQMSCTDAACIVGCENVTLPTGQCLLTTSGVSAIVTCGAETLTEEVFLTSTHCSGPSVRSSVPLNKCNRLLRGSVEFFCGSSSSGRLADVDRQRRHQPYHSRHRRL
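Cysteine protease activity tested under reducing, mildly acidic conditions (100 mM sodium acetate pH 5.5, 5 mM DTT) plus 0.01% Triton X-100. Cruzain 1.5 nM; substrate Z-FR-AMC 2 uM; 15 min compound preincubation at room temperature.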
Cruzain inh noDet: inhibitors of Trypanosoma cruzi cruzain without detergent; P25779; hit rate 2.3% among 200,000; purified cruzain, Z-FR-AMC fluorescence, no detergent; Potency, µM, without a hit: max response, negative = inhibition, usual class: inhibitors;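 also: plate controls were enzyme without inhibitor for no effect and buffer without enzyme for full effect; nearly all actives have a fitted effect of over 40% in size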
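Purified cruzain at 1.5 nM, pre-incubated 15 min with compound at room temperature in 100 mM sodium acetate pH 5.5, 5 mM DTT, 0.00005% Triton X-100. Reaction started with 2 uM Z-FR-AMC; AMC fluorescence increase over 60 s gives rate.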
* = called active by the depositor; ? = inconclusive. Calls follow the shape of the dose curve; as a rule, active = well fitted curve in the direction sought with a large enough effect; inconclusive = small, poorly fitted or top-dose-only effect, or another doubt; inactive = no such curve, though single readings can be large; an effect the other way counts as inactive or inconclusive. Potency is read from the fitted curve at half-maximal effect.

SMILES	Cruzain inh Det	Cruzain inh noDet
O=C(CSc1nc2ccccc2[nH]1)c1ccc(Cl)s1	-4%	10µM*
CCCOc1ccc(-c2c(C(=O)N/N=C/c3ccc(OC)cc3)nnn2-c2nonc2N)cc1	-8%	?
CC1CCc2c(sc(NC(=O)c3ccc(-c4ccccc4[N+](=O)[O-])o3)c2C#N)C1 (stereo not given)	4%	10µM*
O=C(Nc1nc(-c2ccccc2)c(C(=O)c2ccccc2)s1)c1ccc(S(=O)(=O)N2CCCCC2)cc1	-5%	7.9µM*
CCOC(=O)c1cc2c(=O)n3ccccc3nc2n(CCCOC)c1=NC(C)=O	32µM*	?
CCOc1ccc(C(=O)/C=C/c2cn(CC(O)CN3CCc4ccccc43)c3ccccc23)cc1 (stereo not given)	-3%	6.3µM*
COc1ccc(N=C2NN=C(c3ccc4c(c3)OCCO4)CS2)cc1	-3%	25µM*
O=C(Nc1cccc(C(F)(F)F)c1)c1cc(CN2CCOCC2)on1	0%	12%
Cc1cc(/C=C2\SC(=S)NC2=O)c(C)n1C1CC1	0%	16µM*
O=C(Nc1nc(-c2ccc3c(c2)OCO3)cs1)C1COc2ccccc2O1 (stereo not given)	-8%	?
Cc1cc(C)cc(C(=N)c2ccccc2Cc2cccc3ccccc23)c1	-1%	-10%
COc1ccc(C(=O)Nc2nc(-c3ccc([N+](=O)[O-])cc3)c(-c3ccc(OC)cc3)s2)cc1	2%	10µM*
CCOc1ccc(C(=O)NC(=S)Nc2ccccc2N2CCOCC2)cc1Br	-3%	16µM*
CCOC(=O)CCc1c(C)c2ccc(OCc3ccc([N+](=O)[O-])cc3)cc2oc1=O	0%	10µM*
COc1ccc(-c2nc(NC(=O)c3ccccc3)sc2-c2ccc([N+](=O)[O-])cc2)cc1	-2%	7.9µM*
Cc1cc(C)c(C#N)c(SCc2nnc(-c3ccccc3)o2)n1	-5%	4%
O=[N+]([O-])c1ccc(N/N=C\c2ccccc2OCc2ccccc2)cc1	-3%	25µM*
Cc1cccc(NC(=O)c2cc(-c3ccc(C)s3)nc3ccccc23)n1	-13%	20µM*
Oc1ccc2ccccc2c1/C=N/n1cnnc1	-11%	-18%
Cc1cccc(-c2nc3c4ccccc4nc(N4CCN(c5ccccc5F)CC4)n3n2)c1	0%	4%
COc1cc(CN2CCCCC2)cc2cc(C(=O)O)c(=O)oc12	5%	7%
COc1ccccc1CNC(=O)Cn1c(=O)nc(-c2ccccc2)c2ccccc21	-2%	-4%
ICCc1ccccc1	7%	?
Cc1ccc(Cn2ccc(NC(=O)c3cc(-c4ccccc4)on3)n2)cc1	-4%	3%
CCOC(=O)c1ccccc1NC(=O)c1sc2ccccc2c1Cl	-1%	5%
SMILES	Cruzain inh Det	Cruzain inh noDet
NC(=O)c1nc(Nc2ccccc2)sc1NC(=O)c1ccccc1Br	-2%	?
Cc1ccc(Cn2ccc(NC(=O)c3cc(-c4ccc(Cl)cc4)on3)n2)cc1	-3%	1%
O=C(COC(=O)C1CC(=O)N(c2ccccc2)C1)c1ccccc1 (stereo not given)	2%	0%
CCc1ccc(/C=N/NC(=O)c2cc(C3CC3)nc3ccc(Br)cc23)s1	3%	25µM*
Cc1cc(=O)[nH]c2nnc(SCC(=O)Nc3ccc(OC(F)(F)F)cc3)n12	-1%	-4%
O=C1c2ccccc2C(=O)C12OC2c1ccc(Cl)cc1 (stereo not given)	-4%	3%
C/C(=C\C[Si](C)(C)C)CCC=O	4%	?
CCC(C)S(=O)(=O)c1snnc1C (stereo not given)	-5%	3%
O=C(CSc1nnc(-c2ccc(Cl)cc2)c(-c2ccc(Cl)cc2)n1)NC1CCCC1	-8%	-9%
Cc1cc(-c2ccc(S(=O)(=O)Nc3cc(Cl)ccc3C)s2)on1	-13%	-15%
CC(C)C(NC(=O)c1ccco1)C(=O)NCC(c1ccco1)N1CCCCC1 (stereo not given)	14µM*	?
CNc1nc(-c2cccnc2)nc2ccccc12	2%	-5%
N#CC(Cc1ccc(O)c(O)c1)C(=O)N1CCc2ccccc21 (stereo not given)	-10%	-8%
Nc1nc(-c2cccc([N+](=O)[O-])c2)cc(-c2cc(-c3cccc([N+](=O)[O-])c3)nc(N)n2)n1	-2%	2%
N#Cc1ccc(C23CC4(C2)[C@H](CN(Cc2ccc(C(F)(F)F)cc2)[C@@H]4c2ccccc2)C3c2ccc(Cl)nc2)cc1 (stereo not given in full)	0%	10%
